Measurements: the supplement of paper PMC12669032

Tests used:
Assay in all cases: growth AUC relative to DMSO control (median of replicates) (fraction); higher = more growth (less inhibition), active = hit call of the paper
Conditions in all cases: 20 µM; 24 h;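 active = AUC reduced over 20% with Padj below 0.05 in at least 2 of 3 replicates; inactive = otherwise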
Akkermansia muciniphila = system: Akkermansia muciniphila
Procedure, shortened: (§1)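 OD600 was recorded every hour for 24 h in anaerobic monocultures of gut bacteria kept at 37 °C in mGAM, seeded at OD600 0.05 and given 20 µM compound in 1% DMSO. The area under each growth curve was scaled to the plate median of solvent-only wells, or to row and column medians for the industrial chemical plate. Before this step, the minimum OD was set to 0. Reported values are medians of three biological replicates run on separate days.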

Bacteroides caccae = system: Bacteroides caccae
Procedure, shortened: as §1

Bacteroides clarus = system: Bacteroides clarus
Procedure, shortened: as §1

Bacteroides dorei = system: Bacteroides dorei
Procedure, shortened: as §1

Bacteroides stercoris = system: Bacteroides stercoris
Procedure, shortened: as §1

[1] = system: Bacteroides thetaiotaomicron
Procedure, shortened: as §1

Bacteroides uniformis = system: Bacteroides uniformis
Procedure, shortened: as §1

[2] = system: Bifidobacterium longum subsp. longum
Procedure, shortened: as §1

Clostridium difficile = system: Clostridium difficile
Procedure, shortened: as §1

Collinsella aerofaciens = system: Collinsella aerofaciens
Procedure, shortened: as §1

Coprococcus comes = system: Coprococcus comes
Procedure, shortened: as §1

Escherichia coli ED1a = system: Escherichia coli ED1a
Procedure, shortened: as §1

Escherichia coli IAI1 = system: Escherichia coli IAI1
Procedure, shortened: as §1

Eubacterium rectale = system: Eubacterium rectale
Procedure, shortened: as §1

[3] = system: Fusobacterium nucleatum subsp. animalis
Procedure, shortened: as §1

Lactobacillus gasseri = system: Lactobacillus gasseri
Procedure, shortened: as §1

Lactobacillus paracasei = system: Lactobacillus paracasei
Procedure, shortened: as §1

Odoribacter splanchnicus = system: Odoribacter splanchnicus
Procedure, shortened: as §1

[4] = system: Parabacteroides distasonis
Procedure, shortened: as §1

Parabacteroides merdae = system: Parabacteroides merdae
Procedure, shortened: as §1

Measured: growth AUC

CCc1cccc(C)c1N(C(=O)C(=O)O)C(C)COC (stereo not given)
inactive: Akkermansia muciniphila 0.949 | Bacteroides caccae 1.03 | Bacteroides clarus 0.97 | Bacteroides dorei 1.02 | Bacteroides stercoris 1.1 | [1] 1.03 | Bacteroides uniformis 1.03 | [2] 1.03 | Clostridium difficile 1.03 | Collinsella aerofaciens 1.04 | Coprococcus comes 1.02 | Escherichia coli ED1a 0.992 | Escherichia coli IAI1 0.987 | Eubacterium rectale 0.979 | [3] 1.01 | Lactobacillus gasseri 0.977 | Lactobacillus paracasei 0.852 | Odoribacter splanchnicus 1.04 | [4] 1.02 | Parabacteroides merdae 1.01

CC(=O)CC(c1ccccc1)c1c(O)c2ccccc2oc1=O (stereo not given)
inactive: Akkermansia muciniphila 0.913 | Bacteroides caccae 1.01 | Bacteroides clarus 0.93 | Bacteroides dorei 1.02 | Bacteroides stercoris 0.965 | [1] 0.952 | Bacteroides uniformis 0.952 | [2] 1 | Clostridium difficile 0.998 | Collinsella aerofaciens 0.966 | Coprococcus comes 1.01 | Escherichia coli ED1a 0.967 | Escherichia coli IAI1 0.982 | Eubacterium rectale 0.963 | [3] 1.02 | Lactobacillus gasseri 0.957 | Lactobacillus paracasei 0.943 | Odoribacter splanchnicus 0.927 | [4] 0.907 | Parabacteroides merdae 1.01

S=C([S-])NCCNC(=S)[S-].[Mn+2]
inactive: Akkermansia muciniphila 0.999 | Bacteroides caccae 1.01 | Bacteroides clarus 1.13 | Bacteroides dorei 0.979 | Bacteroides stercoris 1.1 | [1] 1.03 | Bacteroides uniformis 0.991 | [2] 0.996 | Clostridium difficile 0.977 | Collinsella aerofaciens 1 | Coprococcus comes 0.998 | Escherichia coli ED1a 1.03 | Escherichia coli IAI1 1.03 | Eubacterium rectale 1.02 | [3] 1.04 | Lactobacillus gasseri 0.994 | Lactobacillus paracasei 1.16 | Odoribacter splanchnicus 1.06 | [4] 1.02 | Parabacteroides merdae 1.03

COC(=O)COc1ccc(Cl)cc1C
inactive: Akkermansia muciniphila 0.917 | Bacteroides caccae 1.04 | Bacteroides clarus 0.986 | Bacteroides dorei 1.01 | Bacteroides stercoris 1.03 | [1] 1.01 | Bacteroides uniformis 1.01 | [2] 0.805 | Clostridium difficile 0.989 | Collinsella aerofaciens 1.01 | Coprococcus comes 1.04 | Escherichia coli ED1a 0.969 | Escherichia coli IAI1 1.01 | Eubacterium rectale 0.979 | [3] 1.03 | Lactobacillus gasseri 1.01 | Lactobacillus paracasei 1.03 | Odoribacter splanchnicus 1.01 | [4] 1.01 | Parabacteroides merdae 1.03

CCc1cccc(C)c1N(COC(C)C)C(=O)CCl
inactive: Akkermansia muciniphila 1.07 | Bacteroides caccae 1 | Bacteroides clarus 1.01 | Bacteroides dorei 1.03 | Bacteroides stercoris 0.998 | [1] 0.993 | Bacteroides uniformis 1.04 | [2] 1.02 | Clostridium difficile 0.956 | Collinsella aerofaciens 1.03 | Coprococcus comes 1.03 | Escherichia coli ED1a 1.05 | Escherichia coli IAI1 1.01 | Eubacterium rectale 1.04 | [3] 0.961 | Lactobacillus gasseri 0.99 | Lactobacillus paracasei 1.07 | Odoribacter splanchnicus 1.1 | [4] 1.04 | Parabacteroides merdae 0.982

CCOC(=O)c1nc(C(Cl)(Cl)Cl)n(-c2ccc(Cl)cc2Cl)n1
inactive: Akkermansia muciniphila 0.908 | Bacteroides caccae 1 | Bacteroides clarus 1 | Bacteroides dorei 0.99 | Bacteroides stercoris 0.861 | [1] 0.966 | Bacteroides uniformis 0.968 | [2] 0.983 | Clostridium difficile 0.983 | Collinsella aerofaciens 0.952 | Coprococcus comes 0.946 | Escherichia coli ED1a 1 | Escherichia coli IAI1 1.01 | Eubacterium rectale 0.961 | [3] 0.995 | Lactobacillus gasseri 1.02 | Lactobacillus paracasei 1 | Odoribacter splanchnicus 1 | [4] 0.899 | Parabacteroides merdae 0.965

CCc1cccc(CC)c1N(COC)C(=O)CS(=O)(=O)[O-].[Na+]
inactive: Akkermansia muciniphila 1.02 | Bacteroides caccae 0.953 | Bacteroides clarus 1.01 | Bacteroides dorei 0.989 | Bacteroides stercoris 1.07 | [1] 0.876 | Bacteroides uniformis 0.996 | [2] 1.04 | Clostridium difficile 1.07 | Collinsella aerofaciens 0.966 | Coprococcus comes 0.971 | Escherichia coli ED1a 0.979 | Escherichia coli IAI1 0.987 | Eubacterium rectale 1.02 | [3] 1.07 | Lactobacillus gasseri 1.05 | Lactobacillus paracasei 1.02 | Odoribacter splanchnicus 1.01 | [4] 1 | Parabacteroides merdae 1.01

COC(=O)c1ccc(C)cc1C1=NC(C)(C(C)C)C(=O)N1 (racemic)
inactive: Akkermansia muciniphila 1.03 | Bacteroides caccae 1.01 | Bacteroides clarus 0.971 | Bacteroides dorei 0.975 | Bacteroides stercoris 0.863 | [1] 0.976 | Bacteroides uniformis 1 | [2] 1 | Clostridium difficile 0.972 | Collinsella aerofaciens 0.957 | Coprococcus comes 0.993 | Escherichia coli ED1a 0.969 | Escherichia coli IAI1 0.97 | Eubacterium rectale 1.03 | [3] 0.916 | Lactobacillus gasseri 0.931 | Lactobacillus paracasei 0.959 | Odoribacter splanchnicus 1.07 | [4] 1.03 | Parabacteroides merdae 0.976
